About 2,000 (36%) of roughly 5,500 compounds were called active. Inconclusive results (about 18%) are left out. No stated cut-off is given here; in the data, active means normalized growth mostly below about 0.91 (no sharp cut-off); inconclusive means no clear call, values can overlap the other calls; inactive means mostly above about 0.92. The list shows a part of the results.
Assay: chemical genetic growth profiling, strain panel (AID 1159580);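 further: tested at 20 µM; growth read once vehicle control cultures reached saturation at 30 °C; 1 = growth at the plate median or of vehicle wells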
Conditions: S. cerevisiae deletion strains, growth OD

Measured: normalized growth

O=c1[nH]ccc2c(O)cccc12
inactive: locus YAL013W, strain DEP1, stronger effect = lower value 0.996 | locus YAL040C, strain CLN3, stronger effect = lower value 0.999 | locus YCL061C, strain MRC1 (second series), stronger effect = lower value 0.996 | locus YDR363W, strain ESC2, stronger effect = lower value 1.02 | locus YER002W, strain NOP16, stronger effect = lower value 0.999 | locus YGR078C, strain PAC10, stronger effect = lower value 1 | locus YGR229C, strain SMI1, stronger effect = lower value 1.02 | locus YNL175C, strain NOP13, stronger effect = lower value 1.01 | locus YNL197C, strain WHI3, stronger effect = lower value 1.01 | locus YNL224C, strain SQS1, stronger effect = lower value 0.994 | locus YNL322C, strain KRE1, stronger effect = lower value 1 | locus YOR083W, strain WHI5 (second series), stronger effect = lower value 1.06 | locus YPL241C, strain CIN2, stronger effect = lower value 0.99

Reference: PubChem BioAssay AID1159580 (chemical genetic matrix, 2015)
